# Biological target: Small nuclear ribonucleoprotein G (UniProt P62308)
# Assay: cross-link between two proteins; cross-linking mass spectrometry
substance,measurement,value
"Small nuclear ribonucleoprotein-associated proteins B and B', P14678",listed as a hit,yes

# — article PMC10943123
